Experimental data taken from PubChem BioAssay (NCATS).

assay: qHTS profiling of the MIPE4 collection as inhibitors of Plasmodium falciparum (HB3) proliferation (AID 743347);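 further: plate controls were DMSO vehicle wells for no effect and artemisinin wells for full effect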; settings: P. falciparum HB3 in erythrocytes, SYBR Green DNA, 72 h; at 28.5 µM (top of the series) unless noted
Source text: Plasmodium falciparum is a virulent malarial parasite that kills 1-2 million people worldwide each year. Transmitted by mosquitoes, the sporozoite form of the parasite enters the blood stream to infect hepatocytes, where they become merozoites that infect red blood cells (erythrocytes). Within erythrocytes, merozoites begin a […] cycle of growth and division, after which the parasite is released to infect new red blood cells. Gametocytes, which form within erythrocytes as well, circulate in the bloodstream and are ingested by the mosquito, thereby completing the life cycle. To profile malarial isolates for differential chemical responses and to identify inhibitors of malarial growth, an assay that measures P. falciparum growth and replication within erythrocytes was employed. This assay uses a DNA binding fluorescent dye (SYBR Green) to detect parasite DNA following cell lysis. Because mature erythrocytes lack DNA, only Plasmodium-derived DNA is detected.
The SYBR Green viability assay was adapted from a method described previously (Plouffe et al., 2008). For screening 3 ul culture medium was dispensed into 1536 well black clear bottom plates (Aurora Biotechnologies) using a Multidrop Combi (Thermo Fisher Scientific Inc.), 23 nL compounds in DMSO were added by a pin tool (Kalypsys), and 5 ul of erythrocytes infected with P. falciparum (0.3% parasitemia, 2.5% hematocrit final concentration) were added. The plates were incubated at 37 C in a humidified incubator in 5% CO2 for 72 h, and 2 ul lysis buffer (20 mM Tris HCl, 10 mM EDTA, 0.16% saponin, 1.6% triton X, 10X SYBR Green I supplied as 10,000X […] by Invitrogen) was added to each well. The plates were mixed for 25 sec with gentle shaking and incubated overnight at room temperature in the dark. The following morning, fluorescence intensity at 485(14) nm excitation and 535(25) nm emission wavelengths was measured on an EnVision (Perkin Elmer) plate reader. Plate reads were normalized relative to the control inhibitor (0.29 uM artemisinin) and vehicle (DMSO) wells present on each plate and then corrected by an algorithm using vehicle-only control plates at the beginning and end of the compound plate stack.

Row | Structure (SMILES) | growth, % of control
1 | NCCCC(O)(P(=O)(O)O)P(=O)(O)O | 117%
2 | COc1ccccc1OCC(O)COC(N)=O (stereo not given) | 111%
3 | CNC(=O)c1cc(Oc2ccc(NC(=O)Nc3ccc(Cl)c(C(F)(F)F)c3)cc2)ccn1 | 12.2%
4 | CCc1cc(C(N)=S)ccn1 | 2.68%
5 | NNC(=O)c1ccncc1 | 2.55%
6 | CCCc1nc(C)c2c(=O)[nH]c(-c3cc(S(=O)(=O)N4CCN(CC)CC4)ccc3OCC)nn12 | 9.8%
7 | CC1=C(C(=O)O)N2C(=O)[C@@H](NC(=O)C(N)c3ccccc3)[C@H]2SC1 (stereo not given in full) | 108%
8 | CC(=O)Oc1ccccc1C(=O)Nc1ncc([N+](=O)[O-])s1 | 4.58% [at 57.5 µM]
9 | C[C@]12C=CC(=O)C=C1CC[C@@H]1[C@@H]2C(=O)C[C@@]2(C)[C@H]1CC[C@]2(O)C(=O)CO | 104% [at 9.64 µM]
10 | Nc1nc(N)nc(-c2cc(Cl)ccc2Cl)n1 | 97.7%
11 | OCc1ccc(-c2nn(Cc3ccccc3)c3ccccc23)o1 | 21.8%
12 | CCC(=O)O[C@]1(C(=O)CCl)[C@@H](C)C[C@H]2[C@@H]3CCC4=CC(=O)C=C[C@]4(C)[C@@]3(F)[C@@H](O)C[C@@]21C | 8.53%
13 | CCC(=O)O[C@]1(C(=O)SCF)[C@H](C)C[C@H]2[C@@H]3C[C@H](F)C4=CC(=O)C=C[C@]4(C)[C@@]3(F)[C@@H](O)C[C@@]21C | 87.8%
14 | COC(=O)Nc1nc2ccc(S(=O)c3ccccc3)cc2[nH]1 (stereo not given) | 104%
15 | CC(C)(C#N)c1cc(Cn2cncn2)cc(C(C)(C)C#N)c1 | 66.6%
16 | CC(C)(C)C(=O)OCOP(=O)(COCCn1cnc2c(N)ncnc21)OCOC(=O)C(C)(C)C | 82.4%
17 | CN1CCN(c2c(F)cc3c(=O)c(C(=O)O)cn(CCF)c3c2F)CC1 | 99%
18 | CC[C@H](C)C(=O)O[C@H]1C[C@@H](C)C=C2C=C[C@H](C)[C@H](CC[C@@H]3C[C@@H](O)CC(=O)O3)[C@H]21 | 85.6%
19 | CN1CCCC(n2nc(Cc3ccc(Cl)cc3)c3ccccc3c2=O)CC1 (stereo not given) | 2.79%
20 | CCCCCCNC(=O)n1cc(F)c(=O)[nH]c1=O | 71.2%

Row | Structure (SMILES) | growth, % of control
21 | O=C(NCC1CN(c2ccc(N3CCOCC3=O)cc2)C(=O)O1)c1ccc(Cl)s1 (stereo not given) | 59.9%
22 | CN(Cc1cc(Br)cc(Br)c1N)C1CCCCC1 | 62.3%
23 | O=P(O)(O)C(O)(Cc1cccnc1)P(=O)(O)O | 100%
24 | CCCc1cc(C(N)=S)ccn1 | 6.05%
25 | COc1ccc2c(c1)c(CC(=O)OCC(=O)O)c(C)n2C(=O)c1ccc(Cl)cc1 | 80.2%
26 | CNCC[C@H](Oc1cccc2ccccc12)c1cccs1 | 3.44%
27 | O=C(O)CSCC(=O)NC1CCSC1=O (stereo not given) | 99.2%
28 | COc1cc(NS(=O)(=O)c2ccc(N)cc2)nc(OC)n1 | 91%
29 | Oc1c(Cl)cc(Cl)c2cccnc12 | 347%
30 | CCN[C@H]1C[C@H](C)S(=O)(=O)c2sc(S(N)(=O)=O)cc21 | 103%
31 | NC(N)=NC(N)=NCCc1ccccc1 | 50.7%
32 | O=S(=O)(O)CCS | 66.6%
33 | CO[C@@]12[C@H](COC(N)=O)C3=C(C(=O)C(C)=C(N)C3=O)N1C[C@@H]1N[C@@H]12 | 2.97%
34 | COc1cccc(N(C)C(=S)Oc2ccc3c(c2)CCCC3)n1 | 24.4%
35 | Cc1oc(=O)oc1CN1CCN(c2cc3c(cc2F)c(=O)c(C(=O)O)c2n3C(C)S2)CC1 (stereo not given) | 24.3%
36 | CCc1c2c(nc3ccc(OC(=O)N4CCC(N5CCCCC5)CC4)cc13)-c1cc3c(c(=O)n1C2)COC(=O)[C@]3(O)CC | 71.1%
37 | CCOCC(O)COc1ccc(NC(=O)CC[S+](C)C)cc1 (stereo not given) | 99.4%
38 | CC(C)Cn1cnc2c(N)nc3ccccc3c21 | 58.5%
39 | CNC1CCCN(c2c(F)cc3c(=O)c(C(=O)O)cn(C4CC4)c3c2OC)C1 (stereo not given) | 22.8%
40 | CCCCS(=N)(=O)CCC(N)C(=O)O (stereo not given) | 102%
